Data: the supplement of paper PMC11001985
A number with no mark means an inactive call.

compound: C#CCNC(=O)CCSSCCC(=O)NCCc1ccc(C=O)c(C=O)c1; test: lysine labeling ratio R10:1 (500 µM / 50 µM probe), SILAC-ABPP in living cells; higher = lower intrinsic lysine reactivity toward the probe, active = 2 or less; details: HeLa; probe concentrations 500 vs 50 µM
In short: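 Each lysine carries an R value: the filtered median of MS1 peptide ratios of high probe to low probe, with the median then taken over forward and reverse replicates. These came from living SILAC light and heavy HeLa cells in PBS at room temperature labelled with an alkyne-tagged, disulfide-linked lysine probe at 500 µM or 50 µM, in forward and reverse swaps. The lysates were mixed, clicked to biotin-azide, trypsin-digested, captured on neutravidin, released by DTT, alkylated and run by LC-MS/MS on a TIMS-TOF Pro. The highest value allowed is 20.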

Chain of UniProt P02751 (P02751 whole entry): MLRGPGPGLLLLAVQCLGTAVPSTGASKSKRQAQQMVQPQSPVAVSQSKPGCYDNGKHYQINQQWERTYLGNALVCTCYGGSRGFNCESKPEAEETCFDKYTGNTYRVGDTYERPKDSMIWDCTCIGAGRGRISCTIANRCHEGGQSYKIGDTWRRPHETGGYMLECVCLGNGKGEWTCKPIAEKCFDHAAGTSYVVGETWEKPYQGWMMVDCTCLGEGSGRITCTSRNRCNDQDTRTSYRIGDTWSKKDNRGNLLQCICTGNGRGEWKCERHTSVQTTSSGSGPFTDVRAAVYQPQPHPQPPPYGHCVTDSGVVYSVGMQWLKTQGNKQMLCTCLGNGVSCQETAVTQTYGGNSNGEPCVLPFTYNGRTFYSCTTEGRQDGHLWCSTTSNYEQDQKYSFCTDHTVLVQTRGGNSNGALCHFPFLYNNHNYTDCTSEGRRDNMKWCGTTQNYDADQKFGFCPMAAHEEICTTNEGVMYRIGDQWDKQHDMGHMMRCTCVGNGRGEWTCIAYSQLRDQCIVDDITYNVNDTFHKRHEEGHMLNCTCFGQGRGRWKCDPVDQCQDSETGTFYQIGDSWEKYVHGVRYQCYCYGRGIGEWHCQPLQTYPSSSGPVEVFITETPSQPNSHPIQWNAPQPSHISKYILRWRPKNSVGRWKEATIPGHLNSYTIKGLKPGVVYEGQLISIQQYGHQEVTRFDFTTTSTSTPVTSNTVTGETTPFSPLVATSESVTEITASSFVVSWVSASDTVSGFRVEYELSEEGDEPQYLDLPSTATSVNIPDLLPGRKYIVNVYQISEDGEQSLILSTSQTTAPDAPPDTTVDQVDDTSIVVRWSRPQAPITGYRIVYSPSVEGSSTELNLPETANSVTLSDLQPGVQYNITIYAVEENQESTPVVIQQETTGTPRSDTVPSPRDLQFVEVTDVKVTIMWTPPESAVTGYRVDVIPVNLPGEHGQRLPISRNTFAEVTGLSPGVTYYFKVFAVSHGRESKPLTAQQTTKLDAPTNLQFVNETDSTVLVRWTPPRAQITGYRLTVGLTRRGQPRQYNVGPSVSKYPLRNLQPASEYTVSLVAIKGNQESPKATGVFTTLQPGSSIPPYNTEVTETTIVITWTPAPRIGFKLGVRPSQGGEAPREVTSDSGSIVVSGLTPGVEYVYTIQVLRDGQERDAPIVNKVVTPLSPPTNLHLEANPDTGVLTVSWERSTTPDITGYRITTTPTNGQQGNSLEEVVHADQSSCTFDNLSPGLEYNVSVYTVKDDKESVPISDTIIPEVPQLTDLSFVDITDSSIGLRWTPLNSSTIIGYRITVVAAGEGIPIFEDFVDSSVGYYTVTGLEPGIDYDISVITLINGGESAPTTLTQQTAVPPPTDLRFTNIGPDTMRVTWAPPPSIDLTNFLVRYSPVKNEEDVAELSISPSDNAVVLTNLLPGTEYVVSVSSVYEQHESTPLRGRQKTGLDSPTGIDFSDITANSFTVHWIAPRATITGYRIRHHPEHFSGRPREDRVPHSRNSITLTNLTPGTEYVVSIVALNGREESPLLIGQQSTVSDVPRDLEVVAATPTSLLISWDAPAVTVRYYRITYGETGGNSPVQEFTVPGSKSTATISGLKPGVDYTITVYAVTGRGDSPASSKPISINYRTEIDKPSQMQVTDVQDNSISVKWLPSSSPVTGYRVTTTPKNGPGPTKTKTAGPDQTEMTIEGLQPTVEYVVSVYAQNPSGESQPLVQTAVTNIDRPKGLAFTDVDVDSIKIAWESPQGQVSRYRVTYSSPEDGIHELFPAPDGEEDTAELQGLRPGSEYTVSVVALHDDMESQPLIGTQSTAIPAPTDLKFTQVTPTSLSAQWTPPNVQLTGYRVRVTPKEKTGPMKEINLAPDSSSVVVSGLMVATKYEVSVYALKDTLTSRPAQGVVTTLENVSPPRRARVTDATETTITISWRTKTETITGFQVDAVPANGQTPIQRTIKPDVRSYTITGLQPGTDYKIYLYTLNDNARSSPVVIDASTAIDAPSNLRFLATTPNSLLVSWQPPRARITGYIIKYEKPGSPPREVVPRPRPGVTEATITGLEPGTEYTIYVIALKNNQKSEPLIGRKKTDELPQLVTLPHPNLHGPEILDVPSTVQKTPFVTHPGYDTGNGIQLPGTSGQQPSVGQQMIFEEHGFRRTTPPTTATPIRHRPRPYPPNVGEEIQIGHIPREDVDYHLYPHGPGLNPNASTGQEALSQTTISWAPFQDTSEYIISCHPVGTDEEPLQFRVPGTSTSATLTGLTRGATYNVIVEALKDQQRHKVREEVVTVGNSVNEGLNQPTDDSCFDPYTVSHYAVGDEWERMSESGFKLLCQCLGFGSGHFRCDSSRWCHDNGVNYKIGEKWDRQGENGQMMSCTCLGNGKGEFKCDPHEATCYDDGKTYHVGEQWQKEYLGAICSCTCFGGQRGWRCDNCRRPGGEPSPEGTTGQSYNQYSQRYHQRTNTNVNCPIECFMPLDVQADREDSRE
Chain of UniProt P04075 (P04075 whole entry): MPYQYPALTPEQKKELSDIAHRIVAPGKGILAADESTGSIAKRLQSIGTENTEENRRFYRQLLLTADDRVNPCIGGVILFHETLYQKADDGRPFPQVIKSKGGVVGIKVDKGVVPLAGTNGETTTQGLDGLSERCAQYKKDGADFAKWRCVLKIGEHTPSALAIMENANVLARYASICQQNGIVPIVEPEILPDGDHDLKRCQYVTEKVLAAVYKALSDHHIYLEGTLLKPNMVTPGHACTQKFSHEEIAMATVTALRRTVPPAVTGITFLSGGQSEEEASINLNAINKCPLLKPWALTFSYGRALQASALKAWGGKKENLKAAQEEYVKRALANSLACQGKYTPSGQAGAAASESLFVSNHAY
Chain of UniProt P05556 (P05556 whole entry): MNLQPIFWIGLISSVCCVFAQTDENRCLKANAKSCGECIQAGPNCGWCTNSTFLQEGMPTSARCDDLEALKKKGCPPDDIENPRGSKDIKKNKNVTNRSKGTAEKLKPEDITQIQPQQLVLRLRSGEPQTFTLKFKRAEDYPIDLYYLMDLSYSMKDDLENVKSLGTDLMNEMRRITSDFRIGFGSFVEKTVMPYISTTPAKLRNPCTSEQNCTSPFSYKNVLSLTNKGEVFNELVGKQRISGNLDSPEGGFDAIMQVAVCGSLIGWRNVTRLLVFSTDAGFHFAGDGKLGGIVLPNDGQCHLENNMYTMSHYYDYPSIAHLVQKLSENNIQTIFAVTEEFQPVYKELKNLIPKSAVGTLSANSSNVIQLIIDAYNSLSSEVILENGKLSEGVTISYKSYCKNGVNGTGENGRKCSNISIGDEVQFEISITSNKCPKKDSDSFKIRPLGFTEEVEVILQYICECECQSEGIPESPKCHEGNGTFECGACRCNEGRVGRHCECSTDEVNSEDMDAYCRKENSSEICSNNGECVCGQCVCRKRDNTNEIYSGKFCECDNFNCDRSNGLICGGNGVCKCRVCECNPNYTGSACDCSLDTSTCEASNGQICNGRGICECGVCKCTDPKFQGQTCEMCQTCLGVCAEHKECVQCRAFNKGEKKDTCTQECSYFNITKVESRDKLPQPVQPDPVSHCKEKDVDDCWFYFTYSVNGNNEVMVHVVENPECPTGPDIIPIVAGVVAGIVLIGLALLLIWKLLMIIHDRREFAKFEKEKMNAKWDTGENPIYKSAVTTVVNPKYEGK
Chain of UniProt P08670 (P08670 whole entry): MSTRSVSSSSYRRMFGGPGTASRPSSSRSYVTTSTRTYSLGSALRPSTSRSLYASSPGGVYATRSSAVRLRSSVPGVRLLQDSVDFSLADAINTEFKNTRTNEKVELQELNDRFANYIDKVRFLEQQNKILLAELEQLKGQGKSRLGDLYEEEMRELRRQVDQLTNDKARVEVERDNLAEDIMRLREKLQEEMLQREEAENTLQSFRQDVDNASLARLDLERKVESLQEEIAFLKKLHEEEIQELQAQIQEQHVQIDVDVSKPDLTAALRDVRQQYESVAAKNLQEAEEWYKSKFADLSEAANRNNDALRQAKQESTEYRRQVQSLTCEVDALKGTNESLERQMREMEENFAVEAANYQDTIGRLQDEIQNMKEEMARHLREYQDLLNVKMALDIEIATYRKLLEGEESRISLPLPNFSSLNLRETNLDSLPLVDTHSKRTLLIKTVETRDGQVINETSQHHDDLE
Chain of UniProt P60842 (P60842 whole entry): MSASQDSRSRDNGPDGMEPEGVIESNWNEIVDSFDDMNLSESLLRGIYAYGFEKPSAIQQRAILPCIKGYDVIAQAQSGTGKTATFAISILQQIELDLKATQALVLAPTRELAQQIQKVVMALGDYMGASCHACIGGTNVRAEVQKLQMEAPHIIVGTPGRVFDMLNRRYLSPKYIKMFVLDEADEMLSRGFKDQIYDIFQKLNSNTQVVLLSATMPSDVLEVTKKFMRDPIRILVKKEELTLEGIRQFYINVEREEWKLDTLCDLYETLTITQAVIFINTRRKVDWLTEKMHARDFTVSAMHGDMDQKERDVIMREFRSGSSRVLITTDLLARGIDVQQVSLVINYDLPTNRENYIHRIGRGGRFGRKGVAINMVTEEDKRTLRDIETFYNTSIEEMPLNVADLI
Chain of UniProt P09651 (P09651 whole entry): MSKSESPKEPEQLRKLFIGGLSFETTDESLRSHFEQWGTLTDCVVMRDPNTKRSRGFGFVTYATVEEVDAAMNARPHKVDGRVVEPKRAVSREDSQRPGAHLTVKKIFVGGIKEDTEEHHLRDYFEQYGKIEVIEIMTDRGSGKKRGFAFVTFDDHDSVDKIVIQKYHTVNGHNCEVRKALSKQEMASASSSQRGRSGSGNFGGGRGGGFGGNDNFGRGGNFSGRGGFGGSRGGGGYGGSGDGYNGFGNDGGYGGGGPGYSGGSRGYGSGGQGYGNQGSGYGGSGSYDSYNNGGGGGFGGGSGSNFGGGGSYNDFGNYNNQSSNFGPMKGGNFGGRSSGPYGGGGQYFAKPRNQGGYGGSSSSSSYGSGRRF
Chain of UniProt O76095 (O76095 whole entry): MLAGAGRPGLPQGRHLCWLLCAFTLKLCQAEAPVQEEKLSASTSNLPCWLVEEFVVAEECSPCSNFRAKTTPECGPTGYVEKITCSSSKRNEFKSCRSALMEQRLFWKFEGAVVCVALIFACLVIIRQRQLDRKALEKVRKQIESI

Row | Target | lysine labeling ratio R10:1
1 | ATAD3B (lysine site: K117) (UniProt Q5T9A4) | 1.26 (active)
2 | CLTA (lysine site: K141) (UniProt P09496) | 2.25
3 | JTB (lysine site: K94) (UniProt O76095) | 5.2
4 | SPTAN1 (lysine site: K190) (UniProt Q13813) | 4.11
5 | UniProt P14618 (lysine site: K367) | 3.33
6 | FN1 (lysine site: K116) (UniProt P02751) | 5.35
7 | ALDOA (lysine site: K330) (UniProt P04075) | 2.76
8 | UniProt P62316 (lysine site: K18) | 2.06
9 | PABPC1 (lysine site: K512) (UniProt P11940) | 3.06
10 | EGFR (lysine site: K489) (UniProt P00533) | 1.31 (active)
11 | KIRREL (lysine site: K410) (UniProt Q96J84) | 2.51
12 | HMGN2 (lysine site: K16) (UniProt P05204) | 1.78 (active)
13 | ROR2 (lysine site: K285) (UniProt Q01974) | 3.36
14 | UniProt P26639 (lysine site: K319) | 2.46
15 | VTN (lysine site: K194) (UniProt P04004) | 16.5
16 | UniProt P68366 (lysine site: K112) | 2.82
17 | HNRNPU (lysine site: K609) (UniProt Q00839) | 1.53 (active)
18 | APOO (lysine site: K51) (UniProt Q9BUR5) | 0.799 (active)
19 | ENG (lysine site: K291) (UniProt P17813) | 5.59
20 | CD55 (lysine site: K110) (UniProt P08174) | 2.89

Row | Target | lysine labeling ratio R10:1
21 | MSLN (lysine site: K559) (UniProt Q13421) | 2.61
22 | UniProt P60842 (lysine site: K309) | 1.73 (active)
23 | CLTC (lysine site: K619) (UniProt Q00610) | 2.75
24 | LTF (lysine site: K476) (UniProt P02788) | 0.862 (active)
25 | ALDOA (lysine site: K13) (UniProt P04075) | 8.82
26 | UniProt P05186 (lysine site: K74) | 6.22
27 | EDIL3 (lysine site: K290) (UniProt O43854) | 2.39
28 | FN1 (lysine site: K1050) (UniProt P02751) | 1.47 (active)
29 | VIM (lysine site: K120) (UniProt P08670) | 10
30 | HNRNPA1 (lysine site: K113) (UniProt P09651) | 4.81
31 | ITGB1 (lysine site: K91) (UniProt P05556) | 1.53 (active)
32 | NUMA1 (lysine site: K1625) (UniProt Q14980) | 3.65
33 | LRP1 (lysine site: K4230) (UniProt Q07954) | 10.8
34 | HSPA8 (lysine site: K251) (UniProt P11142) | 1.57 (active)
35 | ACTN1 (lysine site: K741) (UniProt P12814) | 1.15 (active)
36 | UniProt P62750 (lysine site: K152) | 4.64
37 | PDIA3 (lysine site: K104) (UniProt P30101) | 1.07 (active)
38 | RPS19 (lysine site: K143) (UniProt P39019) | 1.75 (active)
39 | UniProt P61978 (lysine site: K34) | 3.82
40 | RPL14 (lysine site: K85) (UniProt P50914) | 1.23 (active)
